Measured values published in PubChem BioAssay (NCATS).
Results filed as inconclusive are left out. Entries that show only a call come without a potency. The source made the active and inactive calls. Calls follow the shape of the dose curve; as a rule, active = well fitted curve in the direction sought with a large enough effect; inconclusive = small, poorly fitted or top-dose-only effect, or another doubt; inactive = no such curve, though single readings can be large; an effect the other way counts as inactive or inconclusive.

Legend:
[1] = target: Aldehyde dehydrogenase, mitochondrial (Homo sapiens) (UniProt P05091); assay: qHTS for Inhibitors of the Aldehyde Dehydrogenase Family (ALDH2) Primary screen (AID 2061308); also: nearly all actives have a fitted effect of over 55% in size
[2] = target: Retinaldehyde dehydrogenase 3 (Homo sapiens) (UniProt P47895); assay: qHTS for Inhibitors of the Aldehyde Dehydrogenase Family (ALDH1A3) Primary screen (AID 2061315)

| SMILES | Potency [1] | Potency [2] |
| --- | --- | --- |
| Cc1cc(C)n2ncc(C(=O)NCc3ccco3)c2n1 | inactive | inactive |
| Cc1ccc(-c2cc(C(=O)Nc3ccc(Cl)cc3)c3ccccc3n2)cc1C | inactive | inactive |
| COc1cccc(C2c3c(ncn(-c4ccncc4)c3=N)Oc3ccc4ccccc4c32)c1 (configuration not stated) | inactive | inactive |
| C/C=C(\C)C(=O)OC1C[C@@]2(COC(C)=O)O[C@H]2/C=C\[C@@]2(C)O[C@@H]2[C@H]2OC(=O)C(COC(C)=O)=C12 (some centres not stated) | inactive | inactive |
| CCN(CC)CCCCn1c(-c2ccccc2)nc2c(Nc3ccccc3)nc(C)nc21 | inactive | inactive |
| CCC(C)(CCN1CCOCC1)N(Cc1cc2ccccc2n(C)c1=O)C(=O)C1CCCCC1 (configuration not stated) | inactive | inactive |
| CCCn1c(-c2ccc(F)cc2)nc2c(N3CCN(Cc4nc(OC)cc(OC)n4)CC3)nc(C)nc21 | inactive | inactive |
| COc1cccc(NC(=S)N2CCN(c3ncc(C(F)(F)F)cc3Cl)CC2)n1 | inactive | inactive |
| O=C(O)c1ccncc1Nc1nn(CCN2CCC(F)(F)CC2)c2ccc(F)cc12 | inactive | inactive |
| COc1cc(O)c(C(CC(=O)N2CCC(c3ccccc3)CC2)c2ccc(OC)c(OC)c2)c(OC)c1 (configuration not stated) | inactive | inactive |
| CCCn1c(C)nc2c(NCCN3CCCCC3)nc(C)nc21 | inactive | inactive |
| O=[N+]([O-])c1cccc(CNc2ccc(S(=O)(=O)Nc3nccs3)cc2)c1O | inactive | inactive |
| CCN(CC)CCCn1c(-c2ccccc2)nc2c(N3CCOCC3)nc(C)nc21 | inactive | inactive |
| Cc1nc(NCc2ccccc2)c2nc(-c3ccccc3)n(CCCN(C)C)c2n1 | inactive | inactive |
| Cc1cnc(-c2ccccc2C(C)C)nc1NCC1CCN(C)CC1 | inactive | inactive |
| O=C(O)c1cc(F)c(S(=O)(=O)N2CCN(S(=O)(=O)c3ccc4c(c3)OCCO4)CC2)cc1F | inactive | inactive |
| COCCNc1cc2c(cc1[S+](=O)([O-])Nc1ccc(C)c(C)c1)CCC(=O)N2 | inactive | inactive |
| COc1ccc(-c2nnc3n2N=C(c2ccccc2OC)CS3)c(OC)c1 | inactive | inactive |
| Cc1ccc(NS(=O)(=O)c2cccc(F)c2)cc1C | inactive | inactive |
| CCOc1ccccc1-c1nnc2n1N=C(c1c(OC)cccc1OC)CS2 | inactive | inactive |
| CCCCN(C)C(=O)Cn1nc(-c2ccc(C(F)(F)F)cc2)ccc1=O | inactive | inactive |
| Cc1cc(C)nc(NC(=S)N2CCN(c3nc4ccccc4s3)CC2)c1 | inactive | inactive |
| Brc1cnc2nc(SCc3cccnc3)[nH]c2c1 | inactive | inactive |
| O=S(=O)(NCC1CN(S(=O)(=O)c2ccc3c(c2)OCCO3)C1)c1c(F)cccc1F | inactive | inactive |
| C[C@@H]1O[C@@H](O[C@H]2[C@H](O[C@H]3CC[C@@]4(C)C(CC[C@]5(C)C4CC=C4[C@@H]6CC(C)(C)CC[C@]6(C(=O)O)CC[C@]45C)[C@]3(C)CO)OC[C@H](O)[C@@H]2O)[C@H](O)[C@H](O[C@@H]2OC[C@@H](O)[C@H](O)[C@H]2O)[C@H]1O (some centres not stated) | inactive | inactive |
| O=C(NCc1nnc(-c2cc3ccccc3[nH]2)s1)c1ccccc1 | inactive | inactive |

| SMILES | Potency [1] | Potency [2] |
| --- | --- | --- |
| O=C1Cc2cc(S(=O)(=O)N3CCN(c4cccc(C(F)(F)F)c4)CC3)ccc2N1 | inactive | inactive |
| O=C1c2ccccc2C(=O)N1c1cccnc1 | inactive | inactive |
| O=C1NS(=O)(=O)c2cc(Cl)ccc21 | inactive | inactive |
| Cc1cc2c(cc1C1(c3ccc(C(=O)O)cc3)CC1)C(C)(C)CCC2(C)C | inactive | inactive |
| CCOC(=O)Nc1sc2c(c1C(N)=O)CCCC2 | inactive | inactive |
| CCOC(=O)CCCC(=O)Nc1ncnc2c1C(c1ccccc1)c1c(ccc3ccccc13)O2 (configuration not stated) | inactive | inactive |
| COc1ccccc1-c1csc(N2CCC(C(N)=O)CC2)n1 | inactive | inactive |
| O=C(Nc1ccc(Cl)c(Cl)c1)Nc1ccnc(-c2ccncc2)n1 | inactive | inactive |
| C=CCc1cc(F)c(S(=O)(=O)N2CCN(S(=O)(=O)c3ccc4c(c3)OCCO4)CC2)cc1F | inactive | inactive |
| O=S1(=O)N=C(Oc2ccccc2C(F)(F)F)c2ccccc21 | inactive | inactive |
| CC[C@@H]1C(=O)O[C@]23C=C[C@@H]4C(C(=O)OC)=CO[C@H](O[C@@H]12)[C@@H]43 | inactive | inactive |
| O=C(O)c1ccc(-c2noc(-c3ccccc3C(F)(F)F)n2)cc1 | inactive | inactive |
| COc1ccc(C2=Nn3c(nnc3-c3ccc(OC)c(OC)c3)SC2)cc1 | inactive | inactive |
| Cc1nc(NCc2ccccc2)c2nc(-c3ccccc3)n(CCN(C)C)c2n1 | inactive | inactive |
| O=S(=O)(Nc1nc(-c2ccccc2C(F)(F)F)nc2ccccc12)c1ccc(Br)cc1 | inactive | inactive |
| Fc1cccc(-c2nc3ccccc3s2)c1 | inactive | inactive |
| O=C(O)c1ccc(O)c2ncc(NC3CCNCC3)cc12 | inactive | inactive |
| CCCCNC(=O)c1ccc2c(c1)ncn2-c1cccc(C)c1 | inactive | inactive |
| O=C(O)c1ccc(O)c2ncc(N3CCC(N4CCOCC4)C3)cc12 (configuration not stated) | inactive | inactive |
| CC1(C)CC[C@]2(C(=O)O)CC[C@]3(C)C(=CCC4[C@@]5(C)C[C@@H](O)[C@H](O)C(C)(C)C5CC[C@]43C)C2C1 (some centres not stated) | inactive | inactive |
| Fc1cccc(CNc2ncnc3ccc(-c4ccccc4Cl)cc23)c1 | inactive | inactive |
| COc1cccc(C2c3c(ncn(CCN4CCOCC4)c3=N)Oc3ccc4ccccc4c32)c1 (configuration not stated) | inactive | inactive |
| O=c1c2ccccc2nc2sc(Nc3ccc(F)cc3)nn12 | inactive | inactive |
| COc1cccc(NC(=S)N2CCN(c3cccc(C(F)(F)F)n3)CC2)n1 | inactive | inactive |
| COc1ccccc1-c1ncc(C)c(NCc2ccc(-c3cccnc3)cc2)n1 | inactive | inactive |
